Screens deposited in PubChem by National Center for Advancing Translational Sciences (NCATS).
Integrin act MD: qHTS for Activators of Integrin-Mediated Alleviation for Muscular Dystrophy; Potency, µM (top dose mostly 38.3 µM), inactives show at the highest dose activation, most hits filed as activators; hit rate 0.064% among 350,000; alpha7betagal myoblasts, beta-gal FDG fluorescence, 48 h; AID 624291, 2012; active means well fitted activation curve with a large enough effect; inconclusive means small, poorly fitted or top-dose-only effect; inactive means no such curve, though single readings can be large or run the other way;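 further: potency means the concentration at half of the fitted maximal effect; 100% = response of the positive control SU9516; nearly all actives have a fitted effect of over 60% in size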
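Alpha7betagal+/- myoblasts (passage 13) were plated 16-24 hr, then exposed to compounds (1:260 dilution of DMSO stock) for 48 hours at 37C. After MPER lysis, β-galactosidase reporter activity was read as FDG fluorescence (ex 480/em 540) after 30 minutes.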
DRD3 antagonist: qHTS of D3 Dopamine Receptor Antagonist: qHTS; D3R cells, DiscoveRx beta-arrestin luminescence, antagonist mode; active compounds read low; max response, negative = inhibition, %; hit rate 2.5% among 360,000; AID 652054, 2013; in the data active means max response below about -50%; inconclusive means no clear call, values can overlap the other calls; further: on the % scale 0 is the no-effect control and ±100 the full control effect
Target sequence (P35462 whole entry, looked up): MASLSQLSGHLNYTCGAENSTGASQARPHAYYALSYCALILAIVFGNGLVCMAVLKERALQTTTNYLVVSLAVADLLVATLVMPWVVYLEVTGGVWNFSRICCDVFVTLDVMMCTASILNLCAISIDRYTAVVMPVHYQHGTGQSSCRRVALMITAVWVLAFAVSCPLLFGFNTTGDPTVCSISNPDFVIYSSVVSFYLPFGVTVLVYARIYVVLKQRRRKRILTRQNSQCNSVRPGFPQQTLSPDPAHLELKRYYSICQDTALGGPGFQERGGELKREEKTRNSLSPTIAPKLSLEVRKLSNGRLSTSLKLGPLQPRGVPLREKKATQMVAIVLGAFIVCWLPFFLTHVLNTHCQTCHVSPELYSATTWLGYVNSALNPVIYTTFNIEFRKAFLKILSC
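Cells expressing the human receptor were seeded at 1500 cells/well, incubated overnight at 37 degrees C in 5% CO2, then exposed to library compounds with dopamine controls for 90 minutes at 37 degrees C before luminescent detection.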
D3 ag: qHTS of D3 Dopamine Receptor Agonist: qHTS; hit rate 0.58% among 410,000; D3R DiscoveRx beta-arrestin cells, luminescence, 90 min; AID 652048, 2013; D(3) dopamine receptor (Homo sapiens), P35462; max activation, %; in the data active means max activation above about 30%; further: 0% is about no effect
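Cells at 1500/well, incubated overnight, then treated with pinned compounds (dopamine as control) for 90 min at 37 degrees C. DiscoveRx reagent added for 30 - 60 minutes at room temperature; luminescence read.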
* = called active by the depositor; ? = inconclusive; . = no result shown; [ ] = another dose, or the depositor's remark. Most compounds without a hit are left out; they make up all but 2.9% or so of the library.

SMILES	Integrin act MD	DRD3 antagonist	D3 ag
OC(c1cccc(Cl)c1)c1nc(-c2cnc3ccccc3c2)cs1 (centres undefined)	.	21.3	0.2
COc1ccccc1C(NC(=O)C1CCN(CCOc2ccc3ccccc3c2)CC1)c1ccccn1 (centres undefined)	.	-29.3	-17.1
CC(C)NC(=O)N(C)C[C@H]1Oc2ccc(NS(=O)(=O)c3cccs3)cc2C(=O)N([C@H](C)CO)C[C@@H]1C	10.1%	7.5	2.9
CC(C)C[C@@H](CSc1ccc(Br)cc1)N1CCN(CCc2ccccc2)CCC1=O	-11.2%	?	-20.1
O=C(NC1CCN(Cc2ccccc2)CC1)c1cccc(NS(=O)(=O)c2ccc(Br)cc2)c1	-15.5%	-109.0*	-27.5
O=C(CCN1CCOCC1)c1ccc(N2CCCCC2)cc1	-12.0%	-76.3*	-49.7
CCOc1ccc(CCNC(=O)c2cc3sccc3n2CC)cc1OCC	-14.5%	-22.9	-16.4
CC(C)N1C/C(=C/c2ccsc2)C(=O)/C(=C/c2ccsc2)C1	-61.5%	?	-9.4
COc1cc(/C=C/c2ccc3cccc(O)c3n2)ccc1O	-59.2%	-51.9*	-12.3
CCCC1S/C(=N/N=C/c2ccco2)NC1=O (centres undefined)	-14.1%	8.7	-6.6
COc1ccc(S(=O)(=O)N(CCCN2CCOCC2)Cc2cccc3ccccc23)cc1	6.6%	-85.5*	-20.1
CCOc1ccc(NC(=O)COC(=O)c2cc(C)oc2C)cc1	-7.6%	-1.5	3.3
CCN1CCN(C(=S)c2ccc(SC)cc2)CC1	13.6%	-85.4*	-11.2
Oc1cccc2ccc(/C=C/c3ccccc3Br)nc12	-55.3%	-113.8*	-39.6
O=S(=O)(NCC(c1ccco1)N1CCCCC1)c1ccccc1C(F)(F)F (centres undefined)	-30.6%	-19.1	3.7
COC(=O)C(F)(Sc1c(C)n(C)n(-c2ccccc2)c1=O)C(F)(F)F (centres undefined)	-11.8%	-59.6*	-0.9
CC(=O)Nc1ccc(OCCOc2ccc(/C=C3\C(=N)N4N=C(C)SC4=NC3=O)cc2)cc1	12.8%	24.1	-4.9
N#Cc1ccc(S(=O)(=O)NCCc2ccncc2)cc1	14.6%	10.1	2.5
O=C(NCCCCCCCN1CCCCCCC1)C(C1CCCCC1)C1CCCCC1	-54.8%	-64.6*	-28.7
O=C(CCCCN1CCCCC1)c1ccccc1	1.4%	-27.3	-19.1
O=C(Cc1ccc(Br)cc1)NC1CCN(Cc2ccccc2)CC1	-45.3%	-4.2	-12.8
COc1ccc(Br)cc1/C=N/N1CCN(Cc2ccccc2Cl)CC1	-5.8%	-24.4	-9.1
Cc1ccc(OCCC(=O)OCC(=O)NCCNC(=O)COC(=O)CCOc2ccc(C)cc2)cc1	-9.3%	-60.9*	2.9
O=C(Nc1cc(-c2nc3cc(Cl)ccc3o2)ccc1Cl)c1cccs1	.	.	7.7
COc1cc(/C=N/NC(=O)Cc2ccccc2)cc([N+](=O)[O-])c1O	9.4%	-55.6*	-7.0
SMILES	Integrin act MD	DRD3 antagonist	D3 ag
CCOC(=O)N1CCN(C(=O)c2cc(COc3cccc(C(F)(F)F)c3)on2)CC1	?	3.8	8.1
CCOc1cc(/C=C2\N=C(SC)SC2=O)cc([N+](=O)[O-])c1OC(C)=O	16.7%	-13.6	0.3
Cc1ccc(NC(=O)CCN2CCC(Cc3ccccc3)CC2)cc1	-33.0%	-53.2*	-17.3
O=C(CC1C(=O)NCCN1Cc1ccc(F)c(F)c1)NCCn1cccn1 (centres undefined)	?	-15.8	8.1
O=C(C1CCN(S(=O)(=O)c2cccnc2)CC1)N1CCN(c2ccc(Cl)cc2)CC1	-8.3%	-2.3	-10.2
O=C(NC(c1ccccc1)c1ccsc1)C1CCN(CCOc2ccc(Cl)cc2Cl)CC1 (centres undefined)	.	55.6	51.9*
Cc1cc(C(C)(C)C)cc(C)c1CC1=NCCN1	.	-79.3*	0.0
CCOc1ccc(/C(O)=C2\C(=O)C(=O)N(CCN(C)C)C2c2cccc(OC)c2OC)cc1Cl (centres undefined)	13.7%	-56.3*	-1.1
Cc1cccc(NC(=S)NC2CC3CCCC(C2)N3Cc2cccs2)c1 (centres undefined)	-27.0%	-87.4*	-29.3
COc1cc2cc(CCCOC(=O)c3cc(OC)c(OC)c(OC)c3)oc(=O)c2cc1OC	-26.9%	16.2	54.6*
N=c1c(C(=O)NCC2CCCO2)cc2c(=O)n3ccccc3nc2n1Cc1ccccc1Cl (centres undefined)	1.6%	-22.0	2.6
O=C(O)c1cccc(N2C(=O)c3ccc4c5c(ccc(c35)C2=O)C(=O)N(c2cccc(C(=O)O)c2)C4=O)c1	0.5%	-106.9*	-37.8
CC1CCCCC1NC(=O)COc1ccc(-n2cnnn2)cc1 (centres undefined)	-12.5%	27.0	9.0
CC(NCCOCCOc1ccccc1)c1ccccc1 (centres undefined)	-13.8%	-2.3	-8.1
O=C(CCN1CCN(c2ccccc2)CC1)NNC(=O)Cc1ccccc1Cl	-28.7%	?	6.1
Cc1ccc(S(=O)(=O)Nc2cccc(C(=O)NC3CCN(Cc4ccccc4)CC3)c2)cc1F	-22.0%	-22.8	-29.2
COc1ccc2nc(SCc3cccnc3)c(C#N)cc2c1	20.1%	6.8	0.7
Cc1cccc2sc(N(Cc3cccnc3)C(=O)C3COc4ccccc4O3)nc12 (centres undefined)	.	.	-17.2
Cc1cccc(C)c1NC(=O)CN(C)C(=O)c1ccc(NS(=O)(=O)c2ccc3[nH]c(=O)[nH]c3c2)cc1	-6.5%	2.3	-17.2
O=S(=O)(NCC(c1ccco1)N1CCOCC1)c1ccc(Br)cc1 (centres undefined)	.	.	-15.0
COc1ccc(C(=O)Nc2ccccc2C)cc1S(=O)(=O)N1CCOCC1	10.3%	11.6	3.5
OCC1(CCCc2ccccc2)CCN(C2CCC2)CC1	2.8%	-5.7	-8.1
OC(CNC1CCCc2ccccc21)COc1c(Cl)cccc1Cl (centres undefined)	-30.4%	-78.3*	-23.6
CCc1ccc(C(=O)NNC(=O)c2n[nH]c(=O)c3ccccc23)cc1	6.2%	-17.3	-10.6
Nc1nccnc1C(=O)OCC(=O)NCCc1ccc(S(N)(=O)=O)cc1	21.6%	6.5	1.7
SMILES	Integrin act MD	DRD3 antagonist	D3 ag
Nc1ccc(N2CCN(c3cccc(Cl)c3)CC2)cc1	-22.2%	-4.2	2.5
CC(O)(c1cccc(F)c1)c1nc(-c2ccoc2)cs1 (centres undefined)	.	2.0	-2.3
O=C(CS(=O)(=O)c1cn(CC(=O)N2CCOCC2)c2ccccc12)NCc1ccccc1	-5.3%	2.8	3.0
COc1cc(C)c(C(C)C)cc1S(=O)(=O)N1CCN(C)CC1	-15.5%[7.66 µM]	-18.4	0.2
COc1ccc(-c2sc3ccc(OC)cc3c2C#Cc2cncn2C)cc1	-16.2%	120.0	34.3*
Cc1ccccc1-c1nnc(CN2CCN(c3ccccn3)CC2)o1	.	.	49.8*
O=C(CN1C(=O)NC(Cc2c[nH]c3ccccc23)C1=O)Nc1ccc(F)c(F)c1F (centres undefined)	-21.3%	22.2	2.1
COc1ccccc1C(OC(=O)c1ccco1)C(=O)NCc1ccc(F)cc1 (centres undefined)	?	-5.3	-7.0
O=C(Nc1ccccc1O)c1ccc2c(c1)C(=O)N(Cc1ccco1)C2=O	22.9%	17.8	19.6
Cc1ccc(CCN2CC(C(=O)NCCCN3CCN(C)CC3)CC2=O)cc1 (centres undefined)	20.7%	15.9	-0.8
